From PubChem BioAssay AID777 (Sanford-Burnham Center for Chemical Genomics, 2007) come the findings set out here.

The structures appear in SMILES notation. Out of some 96,000 compounds screened, about 19,000 (20%) were called active. These entries were drawn from the full list. Values without a mark were called inactive.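 Rule for the calls: active = blocking of liver enzyme CYP2C9 beyond about 50% at 5 µM (limit read from the data); inactive = the rest.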

The assay deals with Cytochrome P450 2C9 (Homo sapiens) (UniProt P11712). In words: blockers of cytochrome P450 2C9 activity – biochemical, luminescence, ADME assay, primary screen (AID 777). Conditions: CYP2C9 Supersomes, luciferin-H conversion, at 5 µM, stronger effect = higher value.
Chain of Cytochrome P450 2C9 (Homo sapiens) (P11712 whole entry, looked up): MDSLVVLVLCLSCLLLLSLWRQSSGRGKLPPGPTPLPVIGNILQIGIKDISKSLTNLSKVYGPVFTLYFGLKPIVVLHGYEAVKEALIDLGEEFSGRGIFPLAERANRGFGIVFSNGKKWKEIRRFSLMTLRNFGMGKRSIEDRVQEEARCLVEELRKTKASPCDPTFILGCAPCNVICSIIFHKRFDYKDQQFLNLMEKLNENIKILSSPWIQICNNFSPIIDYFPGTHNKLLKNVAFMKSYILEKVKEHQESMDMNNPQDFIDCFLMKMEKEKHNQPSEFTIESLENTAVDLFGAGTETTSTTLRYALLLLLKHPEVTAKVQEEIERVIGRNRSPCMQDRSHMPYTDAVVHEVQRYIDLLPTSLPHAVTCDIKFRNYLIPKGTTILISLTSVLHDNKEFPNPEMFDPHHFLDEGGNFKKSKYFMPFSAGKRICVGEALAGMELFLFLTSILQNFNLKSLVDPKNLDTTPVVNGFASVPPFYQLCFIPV
As usually defined, the inhibition is the relative decrease from the control value, in per cent. Consider `O=C(OC(C(=O)NC1CCCC1)c1ccc(F)cc1)c1ccno1` (stereo not drawn), for which the inhibition was 13.9%.

For `Cc1noc(C)c1C(=O)NC(C)c1ccc2c(c1)OCO2` (stereo not drawn), the inhibition was 32.6%.

Turning to `O=C(/C=C/c1ccc(Cl)cc1Cl)c1cccnc1`, the inhibition was 14.7%.

With `O=C(NCc1ccccn1)c1ccc2nc(-c3ccco3)c(-c3ccco3)nc2c1`, the inhibition was 67.3% (active).

On to `C/C(=N\NC(=O)c1ccccc1C)c1ccc(N2CCOCC2)cc1`, for which the inhibition was -40.9%.

In the case of `CCC(=O)N1CCc2cc(S(=O)(=O)NC(C(=O)N3CCc4ccccc4C3)C(C)C)ccc21` (stereo not drawn), the inhibition was 27%.

Consider `COCc1cc(C)nc(Nc2cc(C)ccc2C)c1C#N`, for which the inhibition was 15.6%.

With `O=C(O)/C=C/C(=O)Nc1ccc(F)cc1F`, the inhibition is 3.9%.

`CCOc1nc(NCCN2CCOCC2)nc(Nc2ccc(C)cc2)n1`: the inhibition was 13%.

As to `O=C(Cc1cccs1)N1CCCC(c2nc(-c3ccc(S(=O)(=O)N4CCCC4)cc3)no2)C1` (stereo not drawn), the inhibition was 47.8%.

As for `CCCSC1=C(C#N)C(c2ccccc2C)C(C(=O)OC)C(=O)N1` (stereo not drawn), the inhibition is 33.7%.

Turning to `CN(C(=O)CSc1nnnn1-c1ccccc1)C1CCCCC1`, the inhibition was 36.3%.

As to `COC(=O)c1c(NC(=O)c2cccs2)sc2c1CCCC2`, the inhibition is 58.4% (active).

As to `CCS(=O)(=O)c1ccc2oc(SCC(=O)N3c4ccccc4CC3C)nc2c1` (stereo not drawn), the inhibition is 46.1%.

For `Cc1cc(=O)oc(C)c1C(=O)Nc1cnc2ccccc2c1`, the inhibition is 10.5%.

Take `COc1cc(-c2nn3c(-c4cccc(C)c4)nnc3s2)cc(OC)c1OC`: the inhibition is 74.1% (active).

As to `OC(COc1ccccc1)Cn1cc(Br)cn1` (stereo not drawn), the inhibition was 18.3%.

Consider `CCOC(=O)CC1C(=O)NCCN1C(=O)COc1ccc(Br)cc1C` (stereo not drawn), for which the inhibition is -12%.

Take `CCOC(=O)N1CCC(Nc2c(NCCCN3CCN(CC)CC3)c(=O)c2=O)CC1`: the inhibition is -19.9%.

Turning to `Cc1ccc(-c2nn(C(C)(C)C)c3ncnc(N)c23)cc1`, the inhibition is 25.5%.

As to `Cc1ccc(C(=O)OC2=CC(=O)CC(C)(C)C2)cc1`, the inhibition was 28.3%.

Turning to `O=C(Cn1c(-c2cncs2)nc2ccccc21)NC1CCCC1`, the inhibition is 2.4%.

As for `FC(F)(F)c1cc(-c2ccco2)nc(NCc2ccc(Cl)cc2)n1`, the inhibition was 97.5% (active).

Turning to `Cn1c(C(=O)NCCCN2CCN(c3cccc(Cl)c3)CC2)cc2c(=O)n(C)c3ccccc3c21`, the inhibition is 22.8%.

Regarding `O=C(NCCCCc1ccccc1)C1CC(c2ccc([N+](=O)[O-])cc2)=NO1` (stereo not drawn), the inhibition is 14.2%.

Consider `O=C(COc1ccccc1)NCCc1nc2ccccc2[nH]1`, for which the inhibition is 28.6%.

`CCOC(=O)CSc1nnc(CNC(=O)c2ccco2)n1-c1ccc(F)cc1`: the inhibition was -0.1%.

For the molecule `COCCNC(=O)CN(C(=O)CCC(=O)Nc1cc(C)on1)c1ccc(C)cc1C`, the inhibition was -2.4%.

With `Cc1nn(-c2ccccc2)c2[nH]c(C(F)(F)F)cc(=O)c12`, the inhibition was 46.9%.

For the molecule `COc1ccc(NC(=O)CSc2nc(NS(=O)(=O)c3ccc(C)cc3)cc(=O)[nH]2)cc1`, the inhibition was 91.7% (active).

Regarding `O=[N+]([O-])c1ccccc1/C=N/n1c(COc2ccccc2)n[nH]c1=S`, the inhibition is 8.7%.

For `Cc1ccc(N(CC(O)CN2CCCC2)S(=O)(=O)c2ccccc2)cc1` (stereo not drawn), the inhibition was 27.2%.

Turning to `CCCN(CCC)CCNC(=O)c1cc2c(C)nc3ccccc3c2o1`, the inhibition was 8.6%.

For the molecule `COc1cccc(NC(=O)Cc2ccc(C)cc2)c1`, the inhibition is 21.1%.

For `Nc1nonc1C(=O)NCCc1ccccc1`, the inhibition was -8.7%.

With `CCOC(=O)C1CCN(C(=O)C2CCN(S(=O)(=O)c3c(C)noc3C)CC2)CC1`, the inhibition is 10.2%.

Take `Cc1nnc(SCC(=O)NC(=O)NC2CCCC2)n1N`: the inhibition is 3.3%.

Consider `CCCCn1ccnc1C(=O)c1cccc(S(=O)(=O)N2c3ccccc3CC2C)c1` (stereo not drawn), for which the inhibition was 68.5% (active).

For the molecule `CCc1nc(C)ccc1OCC(=O)N(CC)CC`, the inhibition was -6.3%.

In the case of `CCNc1nc(N)nc(-c2cc(Cl)ccc2OC)n1`, the inhibition is -0.8%.

Consider `Cn1c(=O)[nH]c(=O)c2c1nc(N1CCN(CCO)CC1)n2CCSc1nc2ccccc2s1`, for which the inhibition is -5.4%.

In the case of `CN1CCN(S(=O)(=O)c2ccc(NC(=O)C3CCCO3)cc2)CC1` (stereo not drawn), the inhibition was 60% (active).

With `COc1ccc(N2CCN(C(=O)CSc3nnc4ncccn34)CC2)cc1`, the inhibition was 18.5%.

`O=C(NCC(F)(F)F)Nc1nnc(C(F)(F)F)s1`: the inhibition was -13.1%.

For `CCc1ccccc1N(CC(=O)N1CCN(c2ccccc2F)CC1)S(C)(=O)=O`, the inhibition is 2.9%.

On to `Cc1ccc(NC(=O)CSc2nnc(-c3cnccn3)n2Cc2ccco2)cc1C`, for which the inhibition is 22.7%.

In the case of `CCOc1ccc(Nc2oc(Cc3ccccc3)nc2C#N)cc1`, the inhibition was 78.1% (active).

With `c1cnn(-c2cc(N3CCOCC3)ncn2)c1`, the inhibition is -3.4%.

In the case of `Cc1ccc(SCc2cc(=O)[nH]c(N3CCCCC3)n2)cc1`, the inhibition is 14.9%.

Regarding `CCCCNC(=O)C1CCCNC1=O` (stereo not drawn), the inhibition was -10.4%.

`COc1cc(C2C(C(=O)Nc3ccccc3OC)=C(C)Nc3ncnn32)ccc1O` (stereo not drawn): the inhibition was 12.1%.

In the case of `O=C(CN1C(=O)NC2(CCCCC2)C1=O)NCCC1=CCCCC1`, the inhibition is -1.7%.

As to `CCN(CC)S(=O)(=O)c1ccc2nc(COC(=O)c3n[nH]c4ccccc34)[nH]c2c1`, the inhibition was 77.2% (active).

Take `Cc1cc(Cl)c(S(=O)(=O)NCCC(=O)O)cc1OCC(N)=O`: the inhibition is -23.5%.

On to `COc1ccccc1NC(=O)CN1CCN(S(=O)(=O)c2ccc(Br)cc2)CC1`, for which the inhibition was -0.8%.

Take `CCOc1c2ccc(C(=O)NCc3ccc(OC(F)(F)F)cc3)cc2nn1C`: the inhibition is 19%.

With `CSc1nc(-c2ccco2)nn1C(=O)CCc1ccccc1`, the inhibition is -12.3%.

`Cn1c(SCC(=O)Nc2cccc(NC(=O)c3cccs3)c2)nnc1-c1ccncc1`: the inhibition is 89.8% (active).

As to `Cn1sc(NC(=O)c2ccccc2)nc1=O`, the inhibition is 19.9%.

For the molecule `Cc1nc2c(C(=O)NCc3ccc4c(c3)OCO4)c[nH]n2c(=O)c1Cc1ccccc1F`, the inhibition was 93.4% (active).

As for `COC(=O)C1CCN(CC(N)=O)CC1`, the inhibition was -11.4%.

As for `Cc1ccc(C(=O)CSc2nc3ccccc3c(=O)n2N)o1`, the inhibition was 34.2%.

`CN1/C(=C\C=C2\N=C(c3ccc(F)cc3)OC2=O)C(C)(C)c2ccccc21`: the inhibition is 64.7% (active).

In the case of `O=C(Cn1c(=S)nc2ccccn21)N1CCc2ccccc2C1`, the inhibition was 4.1%.

For `CCOC(=O)Cc1csc(NC(=O)CN(C)S(=O)(=O)c2ccc3c(c2)CCC(=O)N3)n1`, the inhibition was 65.5% (active).

For the molecule `O=C(NCc1cccnc1)c1cn(-c2ccccc2)nc1-c1cccs1`, the inhibition is 95.7% (active).

Regarding `CCCN1CCN(C(=O)Cn2ncc3ccccc32)CC1`, the inhibition is 1%.

Take `CCCCNc1nc2ccccc2nc1NS(=O)(=O)c1cccs1`: the inhibition was 32.1%.

On to `CCN(CC)S(=O)(=O)c1cccc(C(=O)NCC(=O)OCC(=O)NCc2ccccc2)c1`, for which the inhibition was 63.3% (active).

Regarding `CCCCNC(=O)OC(C)CNC(=O)OC` (stereo not drawn), the inhibition is -7.6%.

Consider `COc1ccc(/C=N\NC(=O)c2sc(N)nc2C)cc1OC`, for which the inhibition is 5.4%.

In the case of `Cc1ccc2oc(=O)c3cnn(CC(=O)N4CCN(c5ccccn5)CC4)c3c2c1`, the inhibition was 20.1%.

As to `COC(=O)c1ccc(C2C3=C(Nc4nnnn42)c2ccccc2OC3)cc1` (stereo not drawn), the inhibition is 92.8% (active).

`COc1cc(CC(=O)NCc2cccs2)cc(OC)c1OC`: the inhibition was -31%.

On to `COc1ccc(-c2nn3c(-c4ccccc4)nnc3s2)cc1OC`, for which the inhibition is 6.9%.

As to `Cc1ccc(C)n1-c1ccncc1`, the inhibition was 40.5%.

On to `Cc1nnc(SCC(=O)Nc2ncc3c(n2)CC(C)(C)CC3=O)s1`, for which the inhibition was 22.5%.

In the case of `Cc1ccccc1CS(=O)(=O)CC1(O)CCN(C(=O)c2cccc(C(F)(F)F)c2)CC1`, the inhibition was 4.9%.

Turning to `CC(=O)N1CCN(c2cccc(C)c2C)CC1`, the inhibition was -8.6%.

Take `CC(C)(C)n1nc2c(c1NC(=O)c1ccc(S(=O)(=O)N3CCCC3)cc1)CS(=O)C2` (stereo not drawn): the inhibition is 4.2%.

On to `CCCC(=O)C1=C(N(C)c2ccccc2)CC(C)(C)C(C(=O)OC)C1=O` (stereo not drawn), for which the inhibition is 13.7%.

`Cc1onc(-c2ccccc2Cl)c1C(=O)NCCn1ccc2ccccc21`: the inhibition was 54.6% (active).

`CC(=O)Nc1ccc(N2C(=O)C3C4CC(=O)C(c5ccccc54)C3C2=O)cc1` (stereo not drawn): the inhibition is -8.5%.

Regarding `Cn1c(=O)c(=O)n(C)c2cc(S(=O)(=O)NCCc3ccccc3)ccc21`, the inhibition was 23.4%.

Take `O=C(Nc1ccccc1)OCc1cc(-c2ccc(Cl)cc2)on1`: the inhibition was 16.9%.

On to `CCOc1c(OC)cc(C2C(C#N)=C(N)Oc3n[nH]c(-c4ccncc4)c32)cc1OC` (stereo not drawn), for which the inhibition was 20.1%.

On to `COc1ccc(CCNC(=O)CCn2c(=O)oc3ccccc32)cc1OC`, for which the inhibition is 8.1%.

As to `CCOc1cccc(NC(=O)CC#N)c1`, the inhibition is -19.3%.

With `COc1ccc(OC)c(C(=O)c2coc3ccc(O)c(CN4CCOCC4)c23)c1`, the inhibition is 22%.

In the case of `O=C(NCCSc1ccccc1)c1ccco1`, the inhibition is -18.4%.

In the case of `CCCCN(CC)C(=O)CN(C)S(=O)(=O)c1cccc2nsnc12`, the inhibition is 16.6%.

Turning to `COc1ccccc1N1CCN(C(=O)CN(Cc2ccc(Cl)cc2)S(C)(=O)=O)CC1`, the inhibition was 41.4%.

With `Cc1ccc(C(=O)N/C(=C/C=C/c2ccccc2)C(=O)NCc2ccco2)cc1`, the inhibition was 36%.

`Cc1ccc(NC(=O)CN2CCC3(O)CCCCC3C2c2ccc3c(c2)OCO3)c(C)c1` (stereo not drawn): the inhibition was 90.4% (active).

As to `CC(C)C[C@H](NC(=O)NCCc1ccc(Cl)cc1)C(=O)O`, the inhibition is 59.9% (active).

For the molecule `CCCc1nc2ccccc2c(C(=O)OCC(=O)c2ccc3c(c2)NC(=O)CO3)c1CC`, the inhibition was -20.4%.

On to `Cc1cnc(NC(=O)CSc2nnc(-c3ccc(Cl)cc3Cl)n2N)s1`, for which the inhibition is 46.7%.

In the case of `COCCOC(=O)C1=C(C)N=c2s/c(=C\c3cccs3)c(=O)n2C1c1cccs1` (stereo not drawn), the inhibition is 41.5%.
